Test [1] is described as follows: qHTS assay to identify small molecule antagonists of the thyroid receptor (TR) signaling pathway - cell viability counter screen (AID 743064). Note: nearly all actives have a fitted effect of over 50% in size. Note: potency is the fitted concentration of half-maximal effect. A digest of the protocol: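 GH3.TRE-Luc rat pituitary cells dosed after 4 hr plating, co-stimulated with T3 at 1 nM final, incubated 23.5 h at 37 C. Viability measured in the same wells by CellTiter-Fluor fluorescence after 30 min further at 37 C.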

Test [2] in a line: qHTS assay to identify small molecule antagonists of the thyroid receptor (TR) signaling pathway (AID 743065). Note: nearly all actives have a fitted effect of over 55% in size. Note: potency is the fitted concentration of half-maximal effect. An outline of the steps: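 GH3.TRE-Luc rat pituitary cells (two TREs driving luciferase) were dosed with compound, then stimulated with 1 nM T3 (final) for 23.5 h at 37 C. ONE-Glo luminescence was the read-out, with CellTiter-Fluor fluorescence as the cytotoxicity counter-screen.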

Test [3] concerns thyroid hormone receptor (rat, GH3 cells). The test is described as follows: qHTS assay to identify small molecule agonists of the thyroid receptor (TR) signaling pathway (AID 743066; calls by dose curve).
Test [4] concerns the target Estrogen receptor (Homo sapiens) (UniProt P03372). Kind of test: qHTS assay to identify small molecule antagonists of the estrogen receptor alpha (ER-alpha) signaling pathway (AID 743069; active = well fitted curve in the direction sought with a large enough effect in the signal ratio in the repeat runs, not every such curve was filed as active; the % refers to the signal ratio). A digest of the protocol:
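In this cell-based reporter format, GripTite HEK293 cells harbouring ER-alpha-UAS-bla were grown overnight with 2% charcoal-stripped FBS, dosed with DMSO-dissolved compounds, then challenged with 17beta-estradiol. After 18 hr at 37C, beta-lactamase activity was detected by FRET fluorescence.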

A short description of test [5]: qHTS assay to identify small molecule antagonists of the estrogen receptor alpha (ER-alpha) signaling pathway - cell viability counter screen (AID 743074; calls by dose curve; note: nearly all actives have a fitted effect of over 45% in size).
The target in test [6] is Estrogen receptor (Homo sapiens) (UniProt P03372). The test is described as follows: qHTS assay to identify small molecule agonists of the estrogen receptor alpha (ER-alpha) signaling pathway (AID 743075; calls by dose curve).
For test [7] the target is unchanged. Kind of test: qHTS assay to identify small molecule agonists of the estrogen receptor alpha (ER-alpha) signaling pathway using the BG1 cell line (AID 743079). Note: nearly all actives have a fitted effect of over 20% in size. Note: potency is the fitted concentration of half-maximal effect.
Test [8] can be described thus: qHTS assay to identify small molecule antagonists of the estrogen receptor alpha (ER-alpha) signaling pathway using the BG1 cell line (AID 743080; calls by dose curve;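 note: BG1 cells stimulated with 17beta-estradiol alongside compound; nearly all actives have a fitted effect of over 25% in size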; note: potency is the fitted concentration of half-maximal effect). A digest of the protocol: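 BG1Luc4E2, endogenous ER-alpha, 4xERE-luc; 5 d charcoal-stripped FBS, phenol red free; 24 h plating; cpd + 17beta-estradiol 21.5 h, 37 C/5% CO2; CellTiter-Fluor viability 30 min, then ONE-Glo luciferase 30 min RT.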

For another test, the target named is Aromatase (Homo sapiens) (UniProt P11511). Kind of test: qHTS assay to identify aromatase inhibitors (AID 743083). Note: series mostly up to about 70 µM; nearly all actives have a fitted effect of over 55% in size.
A short description of test [9]: qHTS assay to identify aromatase inhibitors - cell viability counter screen (AID 743084).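 Note: cells stimulated with testosterone during compound exposure; nearly all actives have a fitted effect of over 55% in size.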
The nature of test [10]: qHTS assay to identify small molecule that activate the aryl hydrocarbon receptor (AhR) signaling pathway - cell viability counter screen (AID 743086). Note: series mostly up to about 70 µM; nearly all actives have a fitted effect of over 45% in size. An outline of the steps: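 HepG2-AhR-luc (HG2L7.5c1) cells, 4000/well, treated 24 h at 37 C with compound; viability measured as CellTiter-Fluor fluorescence after 30 min in the same wells as the luciferase read.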
Test [11] in a line: qHTS assay to identify small molecule antagonists of the peroxisome proliferator-activated receptor gamma (PPARg) signaling pathway - cell viability counter screen (AID 743194). Note: nearly all actives have a fitted effect of over 55% in size. Conditions: Potency: co-treated with 50 nM rosiglitazone. A digest of the protocol:
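Cytotoxicity counter screen in PPARg-bla HEK293H cells, same wells as reporter assay. Compounds plus 50 nM rosiglitazone (final) for 17 h at 37 C, then viability read by CellTiter-Glo luminescence.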

Test [12] in a line: qHTS assay for small molecule agonists of the antioxidant response element (ARE) signaling pathway - cell viability counter screen (AID 743203; calls by dose curve; note: nearly all actives have a fitted effect of over 55% in size). A digest of the protocol:
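ATP content via CellTiter-Glo luminescence served as the viability measure. Cells: ARE-bla HepG2, 2,000 per well. Exposure: 16 hrs, 37C/5% CO2.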

The nature of test [13]: qHTS assay for small molecule activators of the heat shock response signaling pathway - cell viability counter screen (AID 743209). Note: nearly all actives have a fitted effect of over 50% in size. A digest of the protocol: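 Compounds dissolved in DMSO were added to overnight-plated HSE-bla HeLa cells and left 5 h at 37 C. Cell viability was quantified by luminescence using CellTiter-Glo.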
A short description of test [14]: qHTS assay for small molecule activators of the heat shock response signaling pathway (AID 743210; active = well fitted activation curve with a large enough effect in the signal ratio in the repeat runs, with a control signal flat, not every such curve was filed as active; the % refers to the signal ratio;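 note: HeLa cells with beta-lactamase reporter driven by heat shock elements; series mostly up to about 63 µM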). An outline of the steps:
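Following overnight attachment, HSE-bla HeLa cells received test compounds for 5 h at 37 C; beta-lactamase activity was then detected via FRET substrate fluorescence.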

The nature of test [15]: qHTS assay to identify small molecule antagonists of the estrogen receptor alpha (ER-alpha) signaling pathway using the BG1 cell line - cell viability counter screen (AID 743081).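 Note: compound given together with 17beta-estradiol as the ER stimulus; series mostly up to about 70 µM; nearly all actives have a fitted effect of over 45% in size.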
For test [16], the target named is Aryl hydrocarbon receptor (Homo sapiens) (UniProt P35869). Kind of test: qHTS assay to identify small molecule that activate the aryl hydrocarbon receptor (AhR) signaling pathway (AID 743085).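 Note: HG2L7.5c1 human HepG2 liver cells with stably integrated DRE-driven firefly reporter; series mostly up to about 70 µM; nearly all actives have a fitted effect of over 15% in size.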 An outline of the steps: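 HepG2 cells stably carrying a 20-DRE firefly luciferase reporter (HG2L7.5c1) treated with compound for 24 hr at 37C. Luciferase read by ONE-Glo luminescence, with CellTiter-Fluor viability read first.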

Test [17] in a line: qHTS assay for small molecule agonists of the antioxidant response element (ARE) signaling pathway (AID 743202; active = well fitted activation curve with a large enough effect in the signal ratio in the repeat runs, not every such curve was filed as active; the % refers to the signal ratio). A digest of the protocol:
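HepG2 ARE-bla cells; 16 h treatment at 37 C; FRET-based beta-lactamase fluorescence read after 2 h substrate incubation at room temperature.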

The target of test [18] is Peroxisome proliferator-activated receptor gamma (Homo sapiens) (UniProt P37231). Kind of test: qHTS assay to identify small molecule agonists of the peroxisome proliferator-activated receptor gamma (PPARg) signaling pathway (AID 743094; active = well fitted activation curve with a large enough effect in the signal ratio in the repeat runs, not every such curve was filed as active; the % refers to the signal ratio). A digest of the protocol:
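Agonism was assessed in a beta-lactamase reporter system, HEK293H cells with a stably integrated UAS-bla construct under PPARg control; the 17 h treatment at 37C preceded a 1 h room-temperature FRET substrate read.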

For test [19] the target is unchanged. The test is described as follows: qHTS assay to identify small molecule antagonists of the peroxisome proliferator-activated receptor gamma (PPARg) signaling pathway (AID 743191; calls by dose curve; note: nearly all actives have a fitted effect of over 30% in size; note: potency is the fitted concentration of half-maximal effect). An outline of the steps: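 GeneBLAzer PPARg UAS-bla HEK293H cells, 5 h post-plating, exposed to compounds 17 h at 37C. LiveBLAzer B/G FRET substrate added for 1 h at room temperature; beta-lactamase reporter read by fluorescence intensity.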

“And” between values parts separate entries of the source, which are not always exact repeats. Equal values may be shown once. Records with an inconclusive call do not appear. The source made the active and inactive calls. Unless noted, calls come from the whole dose curve; as a rule, active = well fitted curve in the direction sought with a large enough effect in the repeat runs; inconclusive = weak or mixed curves; inactive = no such curve, though single readings can be large; an effect the other way counts as inactive or inconclusive.

Drawing on PubChem BioAssay (Tox21), this text covers Potency for eight molecules.

Peroxisome proliferator-activated receptor gamma (Homo sapiens), sequence (P37231 whole entry, looked up): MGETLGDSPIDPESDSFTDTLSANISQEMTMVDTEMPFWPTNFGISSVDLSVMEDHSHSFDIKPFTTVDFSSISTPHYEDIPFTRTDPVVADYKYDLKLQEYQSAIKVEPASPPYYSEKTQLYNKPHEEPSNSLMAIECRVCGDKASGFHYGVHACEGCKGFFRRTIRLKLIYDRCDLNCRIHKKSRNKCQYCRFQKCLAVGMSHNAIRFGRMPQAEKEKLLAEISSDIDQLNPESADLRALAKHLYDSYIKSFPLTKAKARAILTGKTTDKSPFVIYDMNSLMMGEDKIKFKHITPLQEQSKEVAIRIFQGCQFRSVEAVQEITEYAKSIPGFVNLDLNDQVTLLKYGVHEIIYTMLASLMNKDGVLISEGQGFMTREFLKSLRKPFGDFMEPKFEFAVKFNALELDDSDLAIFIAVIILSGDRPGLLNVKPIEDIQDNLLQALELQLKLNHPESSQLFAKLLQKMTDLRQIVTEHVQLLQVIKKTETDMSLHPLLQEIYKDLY
Aryl hydrocarbon receptor (Homo sapiens), sequence (P35869 whole entry, looked up): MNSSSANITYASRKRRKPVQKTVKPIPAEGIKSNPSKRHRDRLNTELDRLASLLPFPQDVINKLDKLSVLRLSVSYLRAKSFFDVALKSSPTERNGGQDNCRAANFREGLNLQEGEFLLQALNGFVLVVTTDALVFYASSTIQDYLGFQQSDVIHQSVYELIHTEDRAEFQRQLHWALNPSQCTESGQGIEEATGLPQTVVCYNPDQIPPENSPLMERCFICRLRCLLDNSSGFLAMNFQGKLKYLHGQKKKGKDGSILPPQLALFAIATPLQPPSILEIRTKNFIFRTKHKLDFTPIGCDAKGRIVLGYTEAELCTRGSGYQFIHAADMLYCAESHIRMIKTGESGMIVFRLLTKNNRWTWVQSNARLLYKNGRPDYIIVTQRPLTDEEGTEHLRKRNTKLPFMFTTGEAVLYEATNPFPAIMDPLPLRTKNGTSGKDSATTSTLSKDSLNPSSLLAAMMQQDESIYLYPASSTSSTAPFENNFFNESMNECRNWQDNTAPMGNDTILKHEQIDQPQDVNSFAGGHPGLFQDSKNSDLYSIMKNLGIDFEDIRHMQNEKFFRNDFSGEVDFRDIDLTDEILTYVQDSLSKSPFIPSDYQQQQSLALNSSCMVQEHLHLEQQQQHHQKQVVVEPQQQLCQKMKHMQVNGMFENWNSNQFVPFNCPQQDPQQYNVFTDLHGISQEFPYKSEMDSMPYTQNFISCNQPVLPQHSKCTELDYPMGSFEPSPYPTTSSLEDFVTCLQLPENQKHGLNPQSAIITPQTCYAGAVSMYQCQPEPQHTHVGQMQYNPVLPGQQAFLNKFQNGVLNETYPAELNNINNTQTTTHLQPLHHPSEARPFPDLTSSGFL
Aromatase (Homo sapiens), sequence (P11511 whole entry, looked up): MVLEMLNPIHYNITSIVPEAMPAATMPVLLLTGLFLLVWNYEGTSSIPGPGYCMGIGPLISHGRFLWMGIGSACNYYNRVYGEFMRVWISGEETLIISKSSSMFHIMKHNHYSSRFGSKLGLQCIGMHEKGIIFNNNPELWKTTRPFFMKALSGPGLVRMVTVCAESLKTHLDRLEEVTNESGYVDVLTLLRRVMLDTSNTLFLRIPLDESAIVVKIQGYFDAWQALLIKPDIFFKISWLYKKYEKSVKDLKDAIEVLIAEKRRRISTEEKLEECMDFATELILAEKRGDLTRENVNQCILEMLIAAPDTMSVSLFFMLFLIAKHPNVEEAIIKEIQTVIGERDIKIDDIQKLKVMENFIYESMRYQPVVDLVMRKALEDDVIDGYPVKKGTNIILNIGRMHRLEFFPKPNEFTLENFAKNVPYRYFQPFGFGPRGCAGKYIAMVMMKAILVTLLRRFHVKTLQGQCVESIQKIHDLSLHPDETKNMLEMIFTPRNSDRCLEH
Estrogen receptor (Homo sapiens), sequence (P03372 whole entry, looked up): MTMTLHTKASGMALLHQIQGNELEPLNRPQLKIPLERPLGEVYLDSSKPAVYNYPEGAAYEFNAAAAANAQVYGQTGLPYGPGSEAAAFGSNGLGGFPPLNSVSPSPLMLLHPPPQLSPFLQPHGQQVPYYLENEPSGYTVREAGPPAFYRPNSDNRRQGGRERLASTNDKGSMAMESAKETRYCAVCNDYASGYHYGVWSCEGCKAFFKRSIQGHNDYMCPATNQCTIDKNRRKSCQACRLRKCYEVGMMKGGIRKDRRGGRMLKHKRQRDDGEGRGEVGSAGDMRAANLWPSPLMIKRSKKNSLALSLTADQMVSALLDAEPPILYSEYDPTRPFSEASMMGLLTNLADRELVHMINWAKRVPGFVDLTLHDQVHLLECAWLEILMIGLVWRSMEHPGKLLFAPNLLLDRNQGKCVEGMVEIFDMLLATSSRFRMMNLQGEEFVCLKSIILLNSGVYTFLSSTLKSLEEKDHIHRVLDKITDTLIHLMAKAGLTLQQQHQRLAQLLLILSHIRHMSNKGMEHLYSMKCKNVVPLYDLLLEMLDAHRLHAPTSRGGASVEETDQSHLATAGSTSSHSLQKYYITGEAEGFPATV

Regarding `Cc1cccc(C)c1NC1=NCCCS1`, the Potency result in [1], in test [2], in test [3], in [4], in test [5] and in test [6] was “inactive” each time. The Potency result (in [7]; in test [8]; with Aromatase (Homo sapiens); in test [9]; in [10]; in test [11]) was “inactive” in each case. Also, the Potency result in test [12], in test [13] and in [14] was “inactive” in each case.
Regarding `C[N+](C)(C)CC1CO1` (stereo unspecified), the Potency result in test [1], in [2], in [3], in test [4], in test [5] and in test [6] was “inactive” throughout. In addition, the Potency result (in [7]; in [15]; in the test with Aromatase (Homo sapiens); in test [9]; in test [16]; in test [10]) was “inactive” throughout. The Potency entry in test [11], in test [17], in test [12], in [13] and in test [14] was “inactive” each time.
Regarding `OCCSSCCO`, the Potency entry in test [1], in test [2], in [3], in test [4], in test [5] and in test [6] was “inactive” throughout. Further, the Potency entry (in test [7]; in [8]; in test [15]; with Aromatase (Homo sapiens); in [9]; in [16]) was “inactive” throughout. Besides, the Potency result in test [10], in [11], in test [12], in test [13] and in test [14] was “inactive” each time.
Regarding `C=CCOCC1CO1` (stereo unspecified), the Potency result in test [1], in test [2], in test [3], in test [4], in test [5] and in [6] was “inactive” each time. The Potency result (in [7]; in [8]; in [15]; with Aromatase (Homo sapiens); in [9]; in test [16]) was “inactive” each time. The Potency result in test [10], in test [18], in test [19], in test [11], in test [17] and in test [12] was “inactive” each time. Further, the Potency entry in [13] and in [14] was “inactive” throughout.
`CC(C)c1ccc(OP(=O)(Oc2ccc(C(C)C)cc2)Oc2ccc(C(C)C)cc2)cc1`: the Potency in test [1] is 54.9 µM (active) and 68.6 µM (active) and 30.6 µM (active); in test [2], 54.9 µM (active) and 54.5 µM (active) and 30.6 µM (active); in [7], 2.75 µM (active) and 6.85 µM (active); in test [19], 38.9 µM (active). Besides, the Potency entry in [3], in test [4], in [5], in [6], in test [8] and in [15] was “inactive” throughout. The Potency entry (with Aromatase (Homo sapiens); in [9]; in [10]; in test [18]; in test [11]; in [17]) was “inactive” throughout. Also, the Potency result in test [12], in [13] and in test [14] was “inactive” each time.
Consider `COCc1cnc(C2=NC(C)(C(C)C)C(=O)N2)c(C(=O)O)c1` (stereo unspecified), for which the Potency result in test [1], in test [2], in [3], in test [4], in test [5] and in test [6] was “inactive” throughout. Also, the Potency entry (in test [7]; in test [15]; with Aromatase (Homo sapiens); in test [9]; in [16]; in test [10]) was “inactive” throughout. Besides, the Potency result in test [18], in [19], in test [11], in [12], in test [13] and in test [14] was “inactive” throughout.
With `O=C([O-])c1ccccn1.O=C([O-])c1ccccn1.O=C([O-])c1ccccn1.[Cr+3]`, the Potency entry in test [1], in [2], in test [3], in test [4], in test [5] and in test [6] was “inactive” in each case. The Potency entry (in test [7]; in [8]; in test [15]; with Aromatase (Homo sapiens); in [9]; in test [10]) was “inactive” each time. For the same molecule, the Potency entry in [18], in test [11], in test [17], in test [12], in test [13] and in [14] was “inactive” throughout.
With `C=CCOC(=O)C(C)(C)OC(=O)c1cc(-n2c(=O)cc(C(F)(F)F)n(C)c2=O)ccc1Cl`, the Potency entry in test [1], in test [2], in [3], in test [4], in test [5] and in test [6] was “inactive” in each case. In addition, the Potency entry (in test [7]; in test [15]; with Aromatase (Homo sapiens); in test [9]; in test [16]; in test [10]) was “inactive” each time. Moreover, the Potency entry in test [19], in [11], in test [12] and in test [14] was “inactive” throughout. Besides, the Potency in [8] was 26.8 µM (active).
